Bioassay records from PubChem BioAssay.
Sampled rows, rich in hits. Any-hit rate of the full collection: about 8%.
KB-V1 cytotox – kills drug-selected multidrug resistant KB-V1 cells; 400,000 compounds, 3.4% hits; AID 1347076; KB-V1 MDR cells viability, CellTiter-Glo, 72 h; Potency, µM (doses to about 46.1 µM), usual class: cytotoxic; further: on the % scale 0 is the no-effect control and ±100 the full control effect; nearly all actives have a fitted effect of over 60% in size
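In this primary screen, KB-V1 cells overexpressing P-gp are incubated with library compounds (lowest to highest concentration) for 72 h at 37 degrees C before a luminescent ATP viability read.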
HT1080NT lethal – kills 2HG-producing HT-1080-NT fibrosarcoma cells | HT-1080-NT fibrosarcoma viability, CellTiter-Glo ATP luminescence, 48 h | 360,000 compounds, 1.6% hits | Potency, µM (titrated, usually from 46.1 µM), for inactives: at the top dose activity, negative = less viability, hits mostly cytotoxic;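 further: NT is the 2HG producing partner of a matched IDH1 knockdown line; 0% = DMSO-treated cells and -100% = media-only wells without cells; nearly all actives have a fitted effect of over 55% in size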
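Read-out is CellTiter-Glo luminescence after 10 minutes at room temperature, following 48 hours' compound treatment of HT-1080-NT cells (750 cells/well, RPMI, 5% FBS, 37 degrees C).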
KB-3-1 cytotox – kills parental KB-3-1 adenocarcinoma cells; KB-3-1 viability, CellTiter-Glo ATP luminescence, 72 h; Potency, µM (highest dose often 46.1 µM), actives largely listed as cytotoxic; 400,000 compounds, 1.4% hits; AID 1347075; further: on the % scale 0 is the no-effect control and ±100 the full control effect; nearly all actives have a fitted effect of over 60% in size
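Using CellTiter-Glo luminescence, growth of non-resistant KB-3-1 adenocarcinoma cells is assessed 72 h after pin-tool compound addition at 37 °C. Normalized responses across the concentration series yield fitted curves.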
SW480 rereplic – induces DNA re-replication in SW480 colon adenocarcinoma cells. 340,000 compounds, 1.8% hits. SW480 DNA re-replication, Hoechst DNA content imaging, 48 h. Potency, µM (doses to about 46.1 µM), for the others: at the highest dose re-replication activation, actives largely listed as activators. AID 624297; further: % of control where 0% means no effect; nearly all actives have a fitted effect of over 55% in size
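Quantitative HTS format with DMSO vehicle controls; 48 hr drug incubation at 37 C, then 40 min Hoechst staining and scanning imager measurement at 405 nm excitation.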
HT1080 IDH1KD tx – HT-1080 IDH1 knockdown cell toxicity (counter line); HT-1080 IDH1 knockdown viability, ATP luminescence, 48 h; Potency, µM (top dose mostly 46.1 µM), inactives show at the highest dose activity, negative = toxicity, hits mostly cytotoxic; 360,000 compounds, 2% hits;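 further: 0% = DMSO wells and -100% = cell-free medium wells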
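Knockdown cells (IDH1KD HT-1080) received compounds 2 h after plating at 750 cells/well and were kept 48 h at 37 °C in 5% FBS RPMI. A CellTiter-Glo luminescence read gave % activity for curve fitting.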
MCF10A rereplic – induces DNA re-replication in MCF 10a normal breast cells | MCF 10A DNA re-replication, Hoechst nuclear intensity, 48 h | Potency, µM (highest dose often 46.1 µM), inactives show top-dose activity, positive = re-replication, hits mostly activators | 350,000 compounds, 2.9% hits | AID 624296; further: % of control where 0% means no effect; nearly all actives have a fitted effect of over 50% in size
The depositor's hits bear a star. The call rests on the fitted dose curve; in most records, active means well fitted curve in the direction sought with a large enough effect; inconclusive means small, poorly fitted or top-dose-only effect, or another doubt; inactive means no such curve, though single readings can be large; an effect the other way counts as inactive or inconclusive. Potency means the concentration at half of the fitted maximal effect.

Results for COc1cccc(CNC(=O)C2CCN(S(=O)(=O)c3ccc(F)cc3)CC2)c1 ?
KB-V1 cytotox: 23µM*; HT1080NT lethal: -3%; KB-3-1 cytotox: inactive; SW480 rereplic: -4%; HT1080 IDH1KD tx: 1%; MCF10A rereplic: 1%

Results for CCOc1ccccc1NC(=O)Nc1ccc(CC#N)cc1 ?
KB-V1 cytotox: inactive; HT1080NT lethal: -2%; KB-3-1 cytotox: inactive; SW480 rereplic: -2%; HT1080 IDH1KD tx: -2%; MCF10A rereplic: 3%

Results for CCCN(CCC)CCCNc1ccc(C(=O)Nc2cccc(OC)c2)cc1[N+](=O)[O-] ?
KB-V1 cytotox: inactive; HT1080NT lethal: inconclusive; KB-3-1 cytotox: inactive; SW480 rereplic: inconclusive; HT1080 IDH1KD tx: 21µM*; MCF10A rereplic: 13%

How did N/C(Cn1cncn1)=N\NC(=O)C(=O)Nc1ccccc1 do in these assays?
KB-V1 cytotox: inactive; HT1080NT lethal: -1%; KB-3-1 cytotox: inactive; SW480 rereplic: 7%; HT1080 IDH1KD tx: -4%; MCF10A rereplic: -22%

What do the screens show for `COc1ccccc1NC(=O)CSCc1nc2ccccc2[nH]1`?
KB-V1 cytotox: 21µM*; HT1080NT lethal: 5%; KB-3-1 cytotox: inactive; SW480 rereplic: -55%; HT1080 IDH1KD tx: -1%; MCF10A rereplic: 0%

What do the screens show for `Fc1ccc(NC(=S)Nc2ccc3nccnc3c2)cc1`?
KB-V1 cytotox: inactive; HT1080NT lethal: 5%; KB-3-1 cytotox: inactive; SW480 rereplic: -1%; HT1080 IDH1KD tx: 7%; MCF10A rereplic: 1%

What do the screens show for `CCn1nc(C(=O)NCc2ccco2)c(Cl)c1Cl`?
KB-V1 cytotox: inactive; HT1080NT lethal: 10%; KB-3-1 cytotox: inactive; SW480 rereplic: -1%; HT1080 IDH1KD tx: 1%; MCF10A rereplic: 0%

What do the screens show for `CCOc1ccccc1N1CCN(C2=C(NS(=O)(=O)c3cccs3)C(=O)c3ccccc3C2=O)CC1`?
KB-V1 cytotox: inconclusive; HT1080NT lethal: inconclusive; KB-3-1 cytotox: inconclusive; SW480 rereplic: 24%; HT1080 IDH1KD tx: inconclusive; MCF10A rereplic: 23µM*

Results for COc1cc(Cl)c(C)cc1NC(=O)CN1C(=O)C2CCCCC2C1=O (stereo not drawn) ?
KB-V1 cytotox: 23µM*; HT1080NT lethal: 1%; KB-3-1 cytotox: inactive; SW480 rereplic: 2%; HT1080 IDH1KD tx: -2%; MCF10A rereplic: -4%

What do the screens show for `CCOc1cc(C(=O)Nc2cc(C)ccc2OC)ccc1OCC(=O)N1CCCCC1`?
KB-V1 cytotox: 7.3µM*; HT1080NT lethal: 8%; KB-3-1 cytotox: inactive; SW480 rereplic: -147%; HT1080 IDH1KD tx: -1%; MCF10A rereplic: -35%

How did COc1cccc(C(=O)Nc2ccc(NC(=O)c3cc4ccccc4o3)c(OC)c2)c1 do in these assays?
KB-V1 cytotox: inactive; HT1080NT lethal: 2%; KB-3-1 cytotox: inconclusive; SW480 rereplic: inconclusive; HT1080 IDH1KD tx: 2%; MCF10A rereplic: 10µM*

How did Cc1ccc(NC(=O)c2cc(C)n(-c3ccccc3)c2C)cc1 do in these assays?
KB-V1 cytotox: inactive; HT1080NT lethal: inconclusive; KB-3-1 cytotox: inactive; SW480 rereplic: 3%; HT1080 IDH1KD tx: inconclusive; MCF10A rereplic: 3.3µM*

Results for CCCN(C(=O)c1ccccc1N)c1c(C)n(C)n(-c2ccccc2)c1=O ?
KB-V1 cytotox: inactive; HT1080NT lethal: 12%; KB-3-1 cytotox: inactive; SW480 rereplic: 5%; HT1080 IDH1KD tx: 12%; MCF10A rereplic: -2%

Results for Cc1cccc(C(=O)OC(C)C(=O)Nc2ccc(S(=O)(=O)N3CCCC3)cc2)c1O (stereo not drawn) ?
KB-V1 cytotox: inactive; HT1080NT lethal: -17%; KB-3-1 cytotox: inactive; SW480 rereplic: 3%; HT1080 IDH1KD tx: inconclusive; MCF10A rereplic: inconclusive

How did Cc1ccc2c(C)c(C(=O)N(C)Cc3nccn3C)oc2c1C do in these assays?
KB-V1 cytotox: inactive; HT1080NT lethal: 22%; KB-3-1 cytotox: inactive; SW480 rereplic: inconclusive; HT1080 IDH1KD tx: -1%; MCF10A rereplic: 8%

Results for Cc1ccc(S(=O)(=O)N2CCC(=O)N(C(COCc3cccc(C)c3)Cc3ccccc3)CC2)cc1 (stereo not drawn) ?
KB-V1 cytotox: inactive; HT1080NT lethal: -9%; KB-3-1 cytotox: inactive; SW480 rereplic: inconclusive; HT1080 IDH1KD tx: -2%; MCF10A rereplic: 8.2µM*

Results for Cc1nc(NC(=O)c2ccc(Br)s2)sc1C(=O)N(C)C ?
KB-V1 cytotox: inactive; HT1080NT lethal: 8%; KB-3-1 cytotox: inactive; SW480 rereplic: -2%; HT1080 IDH1KD tx: 4%; MCF10A rereplic: -4%

Results for CN(C(=O)CSc1nc2ccc([N+](=O)[O-])cc2s1)C1CCS(=O)(=O)C1 (stereo not drawn) ?
KB-V1 cytotox: inactive; HT1080NT lethal: -1%; KB-3-1 cytotox: inactive; SW480 rereplic: inconclusive; HT1080 IDH1KD tx: -1%; MCF10A rereplic: 0%

What do the screens show for `COc1ccc(/C=C2\Cc3ccccc3C2=O)cc1OC`?
KB-V1 cytotox: inactive; HT1080NT lethal: 3%; KB-3-1 cytotox: inactive; SW480 rereplic: 2%; HT1080 IDH1KD tx: 5%; MCF10A rereplic: 28%

How did N#CCSc1nc2c(sc(=S)n2Cc2ccco2)c(=O)n1-c1ccc(F)cc1 do in these assays?
KB-V1 cytotox: inconclusive; HT1080NT lethal: inconclusive; KB-3-1 cytotox: inactive; SW480 rereplic: 17%; HT1080 IDH1KD tx: inconclusive; MCF10A rereplic: 18%

What do the screens show for `O=C(CN(Cc1ccccc1)S(=O)(=O)c1ccccc1)N/N=C/c1ccccc1[N+](=O)[O-]`?
KB-V1 cytotox: 23µM*; HT1080NT lethal: inconclusive; KB-3-1 cytotox: inactive; SW480 rereplic: 2%; HT1080 IDH1KD tx: -29%; MCF10A rereplic: 14%

How did O=C(NCc1cccnc1)C1c2ccccc2C(=O)N1C1CCCCCC1 (stereo not drawn) do in these assays?
KB-V1 cytotox: 18µM*; HT1080NT lethal: 12%; KB-3-1 cytotox: inactive; SW480 rereplic: -5%; HT1080 IDH1KD tx: 4%; MCF10A rereplic: 1%

What do the screens show for `COC(=O)[C@@]12C[C@@H](CC(=O)NCC34CC5CC(CC(C5)C3)C4)C(=O)N(Cc3ccco3)C1=CCC(C)(C)C2`?
KB-V1 cytotox: 15µM*; HT1080NT lethal: 21µM*; KB-3-1 cytotox: inconclusive; HT1080 IDH1KD tx: inconclusive

Results for CC(C)[C@H](NC(=O)c1ccco1)C(=O)OCC(=O)Nc1ccc(Cl)c(S(=O)(=O)N(C)C)c1 ?
KB-V1 cytotox: inactive; HT1080NT lethal: -4%; KB-3-1 cytotox: inactive; SW480 rereplic: -2%; HT1080 IDH1KD tx: -2%; MCF10A rereplic: -8%

What do the screens show for `COCCN1C=C(C(=O)OC)C(c2ccc(OC)c(OC)c2)C(C(=O)OC)=C1`?
KB-V1 cytotox: inactive; HT1080NT lethal: 9%; KB-3-1 cytotox: inactive; SW480 rereplic: 1%; HT1080 IDH1KD tx: 11%; MCF10A rereplic: -4%
